# This is one part of a sample in which hits are shown more often than they occur.
# Methyltransferases = Primary Screen for Target Class Profiling of Small Molecule Inhibitors of Methyltransferases; calls only at 40 µM; purified enzyme, MTase-Glo SAH luminescence; active compounds read low; 3.9% of 25,000 active; call rule not given here
#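 Each enzyme was reacted with SAM and its substrate, with compounds tested once at 40 uM; SAH formed was read by MTase-Glo luminescence.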
# Calls only; i = inactive; + = active, no number; ! = repeats disagree.
SMILES,Methyltransferases
CC1(C(=O)NC2CCCCCC2)Cn2c(cc3occc32)C(=O)N1Cc1ccccn1 (stereo unspecified),i
C=C(C)C1Cc2cc(C(=O)OC3OC(CO)C(O)C(O)C3O)ccc2O1 (stereo unspecified),+
Nc1ncnc2c1ncn2[C@@H]1O[C@H](CO)C[C@H]1O,i
c1ccc(-c2oc3ncnc(NC[C@@H]4CCCO4)c3c2-c2ccccc2)cc1,+
CC(C)CCNC(=O)C1(C)Cn2nc(C(=O)NCc3ccc(Cl)cc3)cc2C(=O)N1C (stereo unspecified),i
Cc1ccc(N2C(=O)c3cc4occc4n3CC2(C)C(=O)NC2CCCCCCC2)cc1C (stereo unspecified),i
CC1(C(=O)NCc2ccc(F)cc2)Cn2cnc(C(=O)NCCc3ccccc3Cl)c2C(=O)N1C1CC1 (stereo unspecified),i
CC/C(=C(\c1ccc(O)cc1)c1ccc(OCCNC)cc1)c1ccccc1,i
COc1ccc(CNC(=O)C2(C)Cn3cnc(C(=O)NCc4cccc(Cl)c4)c3C(=O)N2C2CC2)cc1 (stereo unspecified),i
O=C(NCC1CCCO1)c1cc(-c2ccccc2F)cc2c1OCCN2Cc1cccnc1 (stereo unspecified),i
CCOC(=O)c1ccc2c(c1)[C@@H]1C=CC[C@@H]1[C@H](c1ccccc1OCc1ccccc1)N2,i
Cc1ccc2c(c1)c1c(n2CCc2ccc(C)nc2)CCN(C)C1,+
COCCCN1C(=O)c2c(C(=O)OC)ncn2CC1(C)C(=O)NC1CCCCCC1 (stereo unspecified),i
CCCCOc1ccccc1-c1cc2n(n1)CC(C)(C(=O)NC1CCCCC1)N(CCCOC)C2=O (stereo unspecified),i
CCOC(=O)c1cc2n(n1)CC(C)(C(=O)NC1CCCCCC1)N(Cc1ccccc1OCC)C2=O (stereo unspecified),i
COc1ncccc1-c1n[nH]c2c1CC(=O)N(Cc1ccccc1)C2,i
COC(=O)c1ccc(OC)cc1O[C@@H]1O[C@H](CO[C@@H]2OC[C@@H](O)[C@H](O)[C@H]2O)[C@@H](O)[C@H](O)[C@H]1O,i
CC(C)CCNC(=O)C1(C)Cn2nc(C(=O)NCCCN3CCCC3)cc2C(=O)N1C (stereo unspecified),i
NC[C@@](O)(c1ccc(Cl)cc1)c1ccc(-c2cn[nH]c2)cc1,+
CC(C)Cn1c(=O)c2ccc(C(=O)NC3CCCC3)cc2n2c(=O)n(CC(=O)NC(C)(C)C)nc12,i
O=C(Nc1ccccc1)c1cc([N+](=O)[O-])ccc1Cl,i
COC(=O)[C@H](Cc1ccc([N+](=O)[O-])cc1)NC(=O)c1cccc2ccccc12,i
CC1(C(=O)NC2CCCCCCC2)Cn2c(cc3sccc32)C(=O)N1Cc1ccc(F)cc1 (stereo unspecified),i
CC1(C(=O)NCc2ccccc2)Cn2c(ccc2-c2ccco2)C(=O)N1CCc1ccc(Cl)cc1 (stereo unspecified),i
CC1(C(=O)NC2CCCCC2)Cc2ccccc2C(=O)N1CCc1ccccc1 (stereo unspecified),i
SMILES,Methyltransferases
CC(C)C1c2cccn2CCN1C(=O)Nc1ccccc1Br (stereo unspecified),i
CC(C)NC(=O)CSc1nnc2n(Cc3ccc(F)cc3)c(=O)c3ccccc3n12,i
CC(C)OCCCn1c(=O)c2ccccc2n2c(SCC(=O)Nc3cccc(Cl)c3)nnc12,i
CCC1c2ccc(C)n2CCN1C(=O)Nc1cc(OC)ccc1OC (stereo unspecified),i
COCCN1C(=O)c2c(-n3cccc3)c3cc(C)ccc3n2CC1(C)C(=O)NC1CCCCC1 (stereo unspecified),i
COc1cccc(-c2cc(-c3cccs3)nc3c(C)noc23)c1,i
C=Cc1ccc(Cn2nc3n(CC(C)C)c(=O)c4ccccc4n3c2=O)cc1,i
C=C(C)C(=O)OC1CC2(C)OC(=CC2=O)C(=C)CC2OC(=O)C(=C)C12 (stereo unspecified),i
C=C(C)C(=O)OC1CC2(C)OC(=CC2=O)C(=C)CC2OC(=O)C(COC)C12 (stereo unspecified),+
CN1CCN(CCCNC(=O)c2cc3n(n2)CC(C)(C(=O)NC2CCCC2)N(C)C3=O)CC1 (stereo unspecified),i
Cc1ccccc1-n1c(Cn2nc(-c3cccc(O)c3)c3c(N)ncnc32)nc2cccc(C)c2c1=O,+
Cc1cc2c(cc3n2CC(C)(C(=O)NC2CCCCCC2)N(Cc2cccc(Cl)c2)C3=O)o1 (stereo unspecified),i
Cc1cc(C)cc(-c2cnc3cc(Cl)c(-c4cccc(O)c4)cc3c2OCCCN)c1,+
CC1(C(=O)NCc2ccc(F)cc2)Cn2cnc(C(=O)NCCc3cccs3)c2C(=O)N1C1CC1 (stereo unspecified),i
COC(=O)C1=CO[C@@H](O[C@@H]2O[C@H](CO)[C@@H](O)[C@H](O)[C@H]2O)[C@@H]2[C@@H](CO)[C@@H](O)C(O)[C@H]12 (stereo partly specified),i
CN(C)CCCCCCNC(=O)c1cccc(-c2cc(O)c3ncccc3c2)c1,+
CCCC[C@@]1(C2CCCC2)Cc2cc(OCC(=O)O)c(Cl)c(Cl)c2C1=O,+
CC1(C(=O)NC2CCCC2)Cn2c(cc3ccccc32)C(=O)N1C1CCCCCC1 (stereo unspecified),i
COc1ncccc1-c1cc2c(nc1OC)nc(CCc1ccccc1)n2C,i
CCCCN1C(=O)c2cc(C(=O)NCc3ccc4c(c3)OCO4)nn2CC1(C)C(=O)NC1CCCC1 (stereo unspecified),i
C[C@@H]1O[C@@H](OC[C@H]2O[C@@H](OCCc3ccccc3)[C@H](O)[C@@H](O)[C@@H]2O)[C@H](O)[C@H](O)[C@H]1O,i
CCOc1cccc(C2c3cccn3-c3sc4c(c3CN2C(=O)Nc2ccc(F)cc2)CCCC4)c1 (stereo unspecified),i
COCCCN1C(=O)c2cc3c(OC)ccc(OC)c3n2CC1(C)C(=O)NC1CCCCC1 (stereo unspecified),+
COc1ccc(OC)c(CCNC(=O)CCc2nnc3n(Cc4ccc(F)cc4)c(=O)c4ccccc4n23)c1,i
CCOC(=O)c1cc2n(n1)CC(C)(C(=O)NC1CCCC1)N(c1ccc(C)cc1C)C2=O (stereo unspecified),i
SMILES,Methyltransferases
CNS(=O)(=O)CC1CCC(N(C)c2ncnc3[nH]ccc23)CC1 (stereo unspecified),+
O=C(Nc1ccncc1)c1cc([N+](=O)[O-])ccc1Cl,i
Cc1cccc(N2CCN(C(=O)Cn3ncc4ccc(Cl)cc43)CC2)c1C,i
COC(=O)NCCNC(=O)c1cccc(-c2ccc(SC)cc2)c1,i
NCC(O)(CS(=O)(=O)O)c1ccc(Cl)cc1 (stereo unspecified),i
Nc1ncnc2c1nc(N)n2[C@@H]1O[C@H](CO)[C@@H](O)[C@H]1O,i
Nc1ncnc2c1c(I)cn2C1OC(CO)C(O)C1O (stereo unspecified),+
C=CC(C)(O)CC/C=C(\C)COC1O[C@H](CO)[C@@H](O)[C@H](O)[C@H]1O (stereo partly specified),+
C=CC1C(O[C@@H]2O[C@H](CO)[C@@H](O)[C@H](O)[C@H]2O)OC=C(C(=O)OC)C1Cc1nccc2c1[nH]c1ccccc12 (stereo partly specified),i
COc1ccc(CNC(=O)Cn2ccc3cc(S(=O)(=O)N4CCCC4)ccc32)c(OC)c1,i
c1cc(OCCCN2CCCCC2)ccc1CN1CCCCC1,+
CCCCN(CC)CCN1C(=O)c2cc3sccc3n2CC1(C)C(=O)NC1CCCCCCC1 (stereo unspecified),i

# Source: PubChem BioAssay (National Center for Advancing Translational Sciences (NCATS))
